PubChem BioAssay AID1159580 (chemical genetic matrix, 2015)
Out of some 5,500 compounds screened, about 2,000 (36%) were called active. Inconclusive results (about 18%) are left out. Cut-off read from the data, not from the text of the source: active = normalized growth mostly below about 0.91 (no sharp cut-off); inconclusive = no clear call, values can overlap the other calls; inactive = mostly above about 0.92. The list shows a part of the results.

Test: chemical genetic growth profiling, strain panel (AID 1159580);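 note: tested at 20 µM; growth read once vehicle control cultures reached saturation at 30 °C; 1 = growth at the plate median or of vehicle wells; lower values mean less growth of the strain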
Details: growth OD

Measured: normalized growth

CN(C)CCCO[C@H]1[C@@H](C(O)CO)OC2OC(C)(C)O[C@@H]21 (some centres not stated)
inactive: S. cerevisiae deletion strains, locus YJR075W, strain HOC1, active compounds read low 0.981 | S. cerevisiae deletion strains, locus YKL009W, strain mrt4, active compounds read low 0.988 | S. cerevisiae deletion strains, locus YKL068W, active compounds read low 0.99 | S. cerevisiae deletion strains, locus YKL085W, strain MDH1 (second series), active compounds read low 1.01 | S. cerevisiae deletion strains, locus YKL085W, strain MDH1, active compounds read low 1.01 | S. cerevisiae deletion strains, locus YKL160W, strain elf1, active compounds read low 0.975 | S. cerevisiae deletion strains, locus YKL190W, strain CNB1, active compounds read low 0.97 | S. cerevisiae deletion strains, locus YKR026C, strain gcn3, active compounds read low 0.991 | S. cerevisiae deletion strains, locus YKR091W, strain srl3, active compounds read low 0.98 | S. cerevisiae deletion strains, locus YLL001W, strain dnm1, active compounds read low 0.94 | S. cerevisiae deletion strains, locus YLL026W, active compounds read low 0.985 | S. cerevisiae deletion strains, locus YLL041C, strain sdh2, active compounds read low 0.993 | S. cerevisiae deletion strains, locus YLR027C, strain aat2, active compounds read low 0.997 | S. cerevisiae deletion strains, locus YLR039C, strain RIC1, active compounds read low 0.993 | S. cerevisiae deletion strains, locus YLR058C, strain SHM2, active compounds read low 0.985 | S. cerevisiae deletion strains, locus YLR102C, strain apc9, active compounds read low 0.988 | S. cerevisiae deletion strains, locus YLR113W, strain HOG1, active compounds read low 0.985 | S. cerevisiae deletion strains, locus YLR221C, strain rsa3, active compounds read low 0.957 | S. cerevisiae deletion strains, locus YLR258W, strain gsy2, active compounds read low 0.998 | S. cerevisiae deletion strains, locus YLR262C, strain YPT6 (second series), active compounds read low 0.978 | S. cerevisiae deletion strains, locus YLR262C, strain YPT6, active compounds read low 1.04 | S. cerevisiae deletion strains, locus YLR268W, strain sec22, active compounds read low 0.945 | S. cerevisiae deletion strains, locus YLR320W, strain mms22, active compounds read low 0.963 | S. cerevisiae deletion strains, locus YLR330W, strain CHS5, active compounds read low 0.995 | S. cerevisiae deletion strains, locus YLR342W, strain FKS1 (second series), active compounds read low 0.896 | S. cerevisiae deletion strains, locus YLR342W, strain FKS1, active compounds read low 0.985 | S. cerevisiae deletion strains, locus YLR357W, strain rsc2, active compounds read low 0.955 | S. cerevisiae deletion strains, locus YLR370C, strain arc18, active compounds read low 0.977 | S. cerevisiae deletion strains, locus YLR371W, strain rom2, active compounds read low 0.993 | S. cerevisiae deletion strains, locus YLR384C, strain iki3, active compounds read low 0.972 | S. cerevisiae deletion strains, locus YML016C, strain PPZ1, active compounds read low 0.979 | S. cerevisiae deletion strains, locus YML032C, strain rad52, active compounds read low 0.945 | S. cerevisiae deletion strains, locus YML120C, strain ndi1, active compounds read low 0.964 | S. cerevisiae deletion strains, locus YML124C, strain tub3, active compounds read low 0.98 | S. cerevisiae deletion strains, locus YMR058W, strain fet3, active compounds read low 0.975 | S. cerevisiae deletion strains, locus YMR078C, strain ctf18, active compounds read low 0.969 | S. cerevisiae deletion strains, locus YMR125W, strain sto1, active compounds read low 0.978 | S. cerevisiae deletion strains, locus YMR129W, active compounds read low 0.993 | S. cerevisiae deletion strains, locus YMR205C, strain PFK2, active compounds read low 0.961 | S. cerevisiae deletion strains, locus YMR231W, strain pep5, active compounds read low 0.991 | S. cerevisiae deletion strains, locus YMR263W, strain SAP30, active compounds read low 0.942 | S. cerevisiae deletion strains, locus YMR307W, strain GAS1, active compounds read low 0.937 | S. cerevisiae deletion strains, locus YNL067W, strain RPL9B, active compounds read low 0.974 | S. cerevisiae deletion strains, locus YNL071W, strain lat1, active compounds read low 1.06 | S. cerevisiae deletion strains, locus YNL128W, strain TEP1, active compounds read low 1 | S. cerevisiae deletion strains, locus YNL153C, strain GIM3, active compounds read low 0.953 | S. cerevisiae deletion strains, locus YNL183C, strain NPR1, active compounds read low 0.945 | S. cerevisiae deletion strains, locus YNL209W, strain ssb2, active compounds read low 0.999 | S. cerevisiae deletion strains, locus YNL233W, strain BNI4, active compounds read low 0.917 | S. cerevisiae deletion strains, locus YNL248C, strain rpa49, active compounds read low 0.983 | S. cerevisiae deletion strains, locus YNL250W, strain rad50, active compounds read low 0.936 | S. cerevisiae deletion strains, locus YNL271C, strain bni1, active compounds read low 0.983 | S. cerevisiae deletion strains, locus YNL298W, strain CLA4, active compounds read low 0.974 | S. cerevisiae deletion strains, locus YNL322C, strain KRE1 (second series), active compounds read low 0.968 | S. cerevisiae deletion strains, locus YNL322C, strain KRE1, active compounds read low 0.991 | S. cerevisiae deletion strains, locus YNR049C, strain mso1, active compounds read low 0.971 | S. cerevisiae deletion strains, locus YNR052C, strain pop2, active compounds read low 0.987 | S. cerevisiae deletion strains, locus YOL006C, strain TOP1, active compounds read low 0.876 | S. cerevisiae deletion strains, locus YOL012C, strain htz1 0.444 | S. cerevisiae deletion strains, locus YOL147C, strain pex11, active compounds read low 0.991 | S. cerevisiae deletion strains, locus YOR001W, strain rrp6, active compounds read low 1.01 | S. cerevisiae deletion strains, locus YOR061W, strain CKA2, active compounds read low 0.995 | S. cerevisiae deletion strains, locus YOR069W, strain VPS5, active compounds read low 0.984 | S. cerevisiae deletion strains, locus YOR070C, strain gyp1, active compounds read low 0.99 | S. cerevisiae deletion strains, locus YOR080W, strain dia2, active compounds read low 0.968 | S. cerevisiae deletion strains, locus YOR083W, strain WHI5, active compounds read low 0.953 | S. cerevisiae deletion strains, locus YOR106W, strain vam3, active compounds read low 0.926 | S. cerevisiae deletion strains, locus YOR136W, strain idh2, active compounds read low 0.966 | S. cerevisiae deletion strains, locus YOR144C, strain elg1, active compounds read low 0.992 | S. cerevisiae deletion strains, locus YOR231W, strain MKK1, active compounds read low 0.97 | S. cerevisiae deletion strains, locus YOR265W, strain rbl2, active compounds read low 0.993 | S. cerevisiae deletion strains, locus YOR270C, strain vph1, active compounds read low 0.925 | S. cerevisiae deletion strains, locus YOR290C, strain snf2, active compounds read low 0.964 | S. cerevisiae deletion strains, locus YOR316C, strain cot1, active compounds read low 0.988 | S. cerevisiae deletion strains, locus YPL051W, strain arl3, active compounds read low 0.985 | S. cerevisiae deletion strains, locus YPL055C, strain LGE1, active compounds read low 0.954 | S. cerevisiae deletion strains, locus YPL078C, strain atp4, active compounds read low 0.973 | S. cerevisiae deletion strains, locus YPL106C, strain sse1, active compounds read low 0.96 | S. cerevisiae deletion strains, locus YPL240C, strain hsp82, active compounds read low 0.985 | S. cerevisiae deletion strains, locus YPL241C, strain CIN2, active compounds read low 0.987 | S. cerevisiae deletion strains, locus YPL256C, strain CLN2, active compounds read low 0.971 | S. cerevisiae deletion strains, locus YPR119W, strain clb2, active compounds read low 0.992 | S. cerevisiae deletion strains, locus YPR141C, strain kar3, active compounds read low 0.99 | S. cerevisiae deletion strains, locus YPR163C, strain tif3, active compounds read low 0.986 | S. cerevisiae deletion strains, locus YPR167C, strain met16, active compounds read low 0.992 | S. cerevisiae deletion strains, strain wtn01, active compounds read low 0.922 | S. cerevisiae strains, strain wild type, active compounds read low 0.909
active: S. cerevisiae deletion strains, locus YKR001C, strain vps1, active compounds read low 0.867 | S. cerevisiae deletion strains, locus YLR418C, strain cdc73, active compounds read low 0.748 | S. cerevisiae deletion strains, locus YMR223W, strain ubp8, active compounds read low 0.902 | S. cerevisiae deletion strains, locus YNL307C, strain MCK1, active compounds read low 0.871 | S. cerevisiae deletion strains, locus YOR184W, strain ser1, active compounds read low 0.872
